26 compounds from PubChem BioAssay AID1508615 (Milbrandt Lab, Department of Genetics, Washington …, 2020) can be followed below.

SMILES strings stand for the structures. In all, about 1,600 compounds went through this assay and about 20 (1%) were called active. What follows is part of a selection rich in actives, with near analogues and random picks from the rest. Values without a mark were called inactive.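 The calls were made as follows: active = ratio of uncleaved NAD to its breakdown product ADP-ribose above 4, meaning the enzyme was inhibited; inactive = the rest.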

The target of this assay is NAD(+) hydrolase SARM1 (Homo sapiens) (UniProt Q6SZW1). Briefly: SARM1 TIR NADase inhibitors by HPLC, primary screen, cell lysate, HPLC readout (AID 1508615).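 Also: substrate NAD at 5 µM with 60 min at 37 °C.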 The note with it: HEK293T SAM-TIR lysate, at 5 µM, stronger effect = higher value.
Sequence of NAD(+) hydrolase SARM1 (Homo sapiens) (Q6SZW1 whole entry, looked up): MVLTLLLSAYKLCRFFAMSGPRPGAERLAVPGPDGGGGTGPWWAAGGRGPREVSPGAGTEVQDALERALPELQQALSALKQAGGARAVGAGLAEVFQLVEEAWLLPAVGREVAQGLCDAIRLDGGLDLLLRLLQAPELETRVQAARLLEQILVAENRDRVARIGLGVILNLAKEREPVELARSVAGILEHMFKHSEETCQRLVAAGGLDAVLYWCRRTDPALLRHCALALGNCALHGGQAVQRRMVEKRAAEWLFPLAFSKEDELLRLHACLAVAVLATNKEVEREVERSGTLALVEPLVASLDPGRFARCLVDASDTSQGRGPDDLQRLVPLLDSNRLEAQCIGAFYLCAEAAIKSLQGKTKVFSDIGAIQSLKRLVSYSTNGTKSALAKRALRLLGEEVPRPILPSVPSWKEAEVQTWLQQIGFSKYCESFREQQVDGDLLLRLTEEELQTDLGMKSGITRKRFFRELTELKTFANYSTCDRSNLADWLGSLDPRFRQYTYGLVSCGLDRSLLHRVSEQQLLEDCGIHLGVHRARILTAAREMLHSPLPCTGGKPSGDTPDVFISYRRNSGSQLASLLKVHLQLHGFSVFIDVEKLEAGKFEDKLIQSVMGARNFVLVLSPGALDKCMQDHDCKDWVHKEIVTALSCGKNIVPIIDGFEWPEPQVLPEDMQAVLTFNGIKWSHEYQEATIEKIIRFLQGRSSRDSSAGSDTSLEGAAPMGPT
Take `O=[N+]([O-])c1ccc(Sc2ncccn2)c([N+](=O)[O-])c1`: the NAD/ADPR ratio is 3.
As for `CSc1nc(Cl)cc(=O)[nH]1`, the NAD/ADPR ratio was 3.
With `Cc1cnc2cc(Cl)ccc2c1SCC(=O)O`, the NAD/ADPR ratio is 3.
Turning to `Cc1oc2c(c(C)nn2-c2ccccc2)c(=O)c1Cl`, the NAD/ADPR ratio is 3.
Regarding `Nc1ccnn1-c1ccccc1`, the NAD/ADPR ratio is 3.
Take `O=[N+]([O-])c1cccc(/C=C/c2ccccn2)c1`: the NAD/ADPR ratio is 3.
`COC(=O)C1=CC(=O)N2CCN=C2S1`: the NAD/ADPR ratio is 3.
As to `CCCc1cc(=O)oc2c3c(c4c(c12)OC(C)(C)C=C4)OC(C)C(C)C3O` (stereo unspecified), the NAD/ADPR ratio is 3.
Turning to `CCCCSc1nc(C(=O)O)cc(=O)[nH]1`, the NAD/ADPR ratio was 3.
With `Cn1c(=O)c2c(nc(N3CCOCC3)n2C)n(C)c1=O`, the NAD/ADPR ratio is 3.
As to `NCc1c(O)ccc2ccccc12`, the NAD/ADPR ratio is 3.
For the compound `Cc1ccc(S(=O)(=O)N(C)C)cc1[N+](=O)[O-]`, the NAD/ADPR ratio was 3.
Turning to `Cc1nnc(Cc2ccccc2)c2n[nH]c(C)c12`, the NAD/ADPR ratio is 3.
The result for `O=c1[nH]c(C(F)(F)C(F)(F)C(F)(F)F)no1` reads 3.
The result for `O=C(/C=C/c1cccnc1)c1ccccc1O` reads 3; that for `O=c1nccc(SCc2ccc(Cl)cc2Cl)[nH]1`, 3.
The result for `O=C1NC(=O)C2(CCc3ccccc32)N1` (stereo unspecified) reads 3; that for `Cn1c(=O)c2[nH]c(COc3ccc(C(C)(C)C)cc3)nc2n(C)c1=O`, 3.
As for `C=CCN(CC=C)C(=O)Nc1cc(OC)ccc1OC`, the NAD/ADPR ratio was 3.2.
For the compound `O=C(O)c1ccc(NCc2nc3ccccc3[nH]2)cc1`, the NAD/ADPR ratio is 3.
Take `COC(=O)c1cncc(C)c1`: the NAD/ADPR ratio was 3.
With `O=C(OCC1CCC=CO1)C1CCC=CO1` (stereo unspecified), the NAD/ADPR ratio is 3.
As to `N#Cc1cnn(-c2cccc(Cl)c2)c1-n1cccc1`, the NAD/ADPR ratio was 3.
The result for `O=C(Nc1ccc(Cl)cc1)c1cc2c(cc1O)[nH]c1ccccc12` reads 3.
Turning to `COc1ccc(N=Cc2c(O)ccc3c2oc2cc(Cl)c(O)c(Cl)c23)cc1`, the NAD/ADPR ratio is 3.
Regarding `CC(C)(C)NC1=NCCNC(c2ccccc2)=C1`, the NAD/ADPR ratio is 3.
